Laboratory results reported in PubChem BioAssay AID651705 (Broad Institute, 2012).
Hit rate of the full screen: of about 1,200 compounds, about 620 (52%) were called active.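 The calls were made as follows: active = every separate test run was called active for a drop in luminescence, with AC50 within twice the top valid dose (actives reach about 71 µM in these data); inconclusive = the separate test runs disagree in their calls; inactive = all runs inactive, including signal change in the wrong direction.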 The set was probably picked from earlier hits. The list is a sample of the results.

Test: bead-based luminescence quenchers, dual-tagged ARNT – biochemical, AlphaScreen, cherry-pick, artefact control for ARNT-TACC3 interaction inhibitor project, dose response (AID 651705);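 as to activity change, negative = signal decrease: 0% = neutral control wells with protein and -100% = buffer without protein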
Details: His-ARNT PASB-GST AlphaScreen artifact counter-screen; series mostly up to 68 µM; activity change, negative = signal decrease: at the top concentration

SMILES | AC50 | activity change, negative = signal decrease
CCn1cc(/C=C2/SC(=S)NC2=O)c(C)n1 | – | -7.76% (inactive)
CCN(CC)c1ccc(/C=N/NC(=O)c2cnccn2)c(O)c1 | – | -14.3% (inactive)
CN(c1ccc(C(=O)N2CCc3ccccc3C2)cc1)S(C)(=O)=O | – | -2.85% (inactive)
Cc1c(CC(=O)NCCCCCC(=O)O)c(=O)oc2cc3occ(-c4ccccc4)c3cc12 | – | -32.8% (inactive)
CC(=O)/C(=N\Nc1ccc(Cl)cc1Cl)Sc1cccc2cccnc12 | 7.85 µM (active) | –
O=S(=O)(N[C@@H]1CC[C@@H](CCn2cc(-c3ccccn3)nn2)O[C@@H]1CO)c1cccc(Cl)c1 | 41.9 µM (active) | –
COCCNC(=O)Cn1cc(C(=O)c2cccs2)c2ccccc21 | – | -2.7% (inactive)
C/C(=N\NC(=O)Cc1ccc(Cl)cc1)c1ccccn1 | 59.3 µM (active) | –
O=C(CN1C(=O)C2C3C=CC(C3)C2C1=O)Nc1nc(-c2ccccn2)cs1 (stereo unspecified) | 47.6 µM (active) | –
O=C(N[C@@H]1CC[C@H](CCn2cc(-c3ccccn3)nn2)O[C@@H]1CO)c1ccccc1 | 37.6 µM (active) | –
CCOc1cc(N2CCOCC2)c(OCC)cc1NC(=O)COc1cccc2cccnc12 | 36.5 µM (active) | –
CCN(C(=O)Cc1nc(N)n[nH]1)C1(C(=O)Nc2ccccc2)CCCCC1 | – | -14.5% (inactive)
Cc1ccccc1CSc1nnc(-c2ccccn2)n1N | – | -19.5% (inactive)
c1ccc(-c2cn3c(n2)CCc2ccc4cccnc4c2-3)cc1 | – | -27.6% (inactive)
O=S(=O)(c1ccccc1)N1C[C@@H]2[C@H](c3ccccc31)[C@H](CO)N2Cc1ccccn1 | 65.5 µM (active) | –
C[C@@H]1CN([C@H](C)CO)C(=O)Cc2cc(NC(=O)Nc3cccc4ccccc34)ccc2O[C@@H]1CN(C)Cc1ccc(C(=O)O)cc1 | – | -5.56% [at 38 µM] (inactive)
Cn1c(=NC(=O)c2cnccn2)sc2ccccc21 | – | -2.58% (inactive)
CC[C@]1(O)CC2CN(CCc3c([nH]c4ccccc34)[C@@](C(=O)OC)(c3cc4c(cc3OC)N(C=O)[C@H]3[C@@](O)(C(=O)OC)[C@H](OC(C)=O)[C@]5(CC)C=CCN6CC[C@]43[C@@H]65)C2)C1 (stereo partly specified) | – | -11% (inactive)
Cc1c(NC(=O)CSc2cccc3cccnc23)c(=O)n(-c2ccccc2)n1C | 32.1 µM (active) | –
COc1ccccc1Nc1nc(N)nc(CN(C)C2CCCCC2)n1 | – | -22.6% (inactive)
Cc1ccc(NC(=O)c2cc(-c3ccccc3)on2)cn1 | – | 2.04% [at 38 µM] (inactive)
Cn1c(-c2ccccc2)cnc1NC(=O)c1cc(-c2ccccc2)on1 | 40.5 µM (active) | –
C[C@@H]1CN([C@@H](C)CO)C(=O)c2cc(NS(=O)(=O)c3cccs3)ccc2O[C@H]1CN(C)CC1CCCCC1 | – | -5.29% [at 38 µM] (inactive)

SMILES | AC50 | activity change, negative = signal decrease
CCOC(=O)c1ccc(Nc2cc3ccccc3c(=O)[nH]2)cc1 | – | -19.3% (inactive)
COc1ccc2ccccc2c1CNCc1ccccn1 | – | -24.4% (inactive)
Cc1ccc(S(=O)(=O)n2oc(=O)c(C3CCCCC3)c2N)cc1 | 42.3 µM (active) | –
CCOC(=O)N1CCN(C(c2cccnc2)c2ccc3cccnc3c2O)CC1 (stereo unspecified) | 18 µM (active) | –
COc1ccc(Cc2nnc(N/N=C/c3ccccc3O)[nH]c2=O)cc1OC | 6.44 µM (active) | –
CC(C(=O)Nc1ccc(O)c(C(=O)O)c1)N1C(=O)/C(=C/c2cccs2)SC1=S (stereo unspecified) | – | -21.1% (inactive)
O=C(CN1C(=O)COc2ccccc21)Nc1ccc(F)cc1 | 13.5 µM (active) | –
O=C1c2cccc3cccc(c23)C(=O)N1CCCCCc1n[nH]c(=S)o1 | – | -29.9% (inactive)
COc1cc(C2C(C#N)=C(N)Oc3n[nH]c(-c4ccccn4)c32)cc(OC)c1OC (stereo unspecified) | – | -7.09% (inactive)
CCN(CC)CCOc1ccc2c(c1)C(=NNC(=O)c1ccccn1)c1cc(OCCN(CC)CC)ccc1-2 | 69.6 µM (active) | –
c1ccc(-c2nnc(-c3ccccn3)nc2Nc2nc3ccccc3s2)cc1 | 1.9 µM (active) | –
Oc1c(CN2CCN(c3ccc(F)cc3)CC2)cc(Cl)c2cccnc12 | 10.2 µM (active) | –
O=C(NCCCn1ccnc1)c1cc(-c2ccccc2)on1 | – | -4.56% [at 38 µM] (inactive)
O=C(CSc1ccc(-c2ccccn2)nn1)Nc1ccccc1 | 10.4 µM (active) | –
O=C(COc1ccccc1F)Nc1nc(-c2ccccn2)cs1 | 54.1 µM (active) | –
CCN1CCN(C(c2cccnc2)c2cc(Cl)c3cccnc3c2O)CC1 (stereo unspecified) | 23.8 µM (active) | –
Oc1ccc(Br)cc1/C=N/Nc1ccccn1 | 56.5 µM (active) | –
O=C(Nc1cnc2ccccc2c1)c1cc(-c2ccccc2)on1 | – | -4.59% [at 38 µM] (inactive)
Oc1cccc(/C=N/Nc2ccc(Cl)nn2)c1O | 10.2 µM (active) | –
CC(NC(=O)c1ccco1)C(=O)Nc1nc(-c2ccccn2)cs1 (stereo unspecified) | 31.7 µM (active) | –
CCN(/N=C/c1ccccc1)c1cc(=O)n(C)c(=O)[nH]1 | – | 1.26% (inactive)
Cc1c(CC(=O)NCC(=O)NCC(=O)O)c(=O)oc2cc3oc4c(c3cc12)CCCC4 | – | -7.24% (inactive)
COC(=O)CC1=NN(c2nc(C)cc(C)n2)C(=O)C1 | – | 2.68% (inactive)
